TDP1 inh: blocks human tyrosyl-DNA phosphodiesterase 1; Q9NUW8; recombinant TDP1, AlphaScreen DNA substrate cleavage; Potency, µM (highest dose often 130 µM), for the others: at the top dose activity change, negative = inhibition, actives largely listed as inhibitors; 350,000 compounds, 0.28% hits; also: nearly all actives have a fitted effect of over 40% in size
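Enzyme-compound mixtures sat 15 min at room temperature, followed by a 5 min reaction with 15 nM final substrate and 10 min with AlphaScreen beads. Recombinant human Tdp1 was used at 1 nM final.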
L3MBTL1 inh: L3MBTL1 (human) inhibition; Q9Y468; AlphaScreen L3MBTL1–H3K9me1 peptide binding; Potency, µM (top dose mostly 57.1 µM), without a hit: top-dose activity, negative = inhibition, usual class: inhibitors; 230,000 compounds, 0.66% hits; AID 485360; also: nearly all actives have a fitted effect of over 60% in size
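Displacement of a biotinylated histone H3(1-15) peptide monomethylated at Lys9 (75 nM) from L3MBTL1 (50 nM) was measured by AlphaScreen after a 30 min room-temperature compound incubation; cefsulodin titration served as intraplate control.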
RECQ1 inh: blocks DNA unwinding by human RECQ1 | P46063 | RECQ1 DNA unwinding, red fluorescence kinetic read | 240,000 compounds, 0.54% hits | AID 2549 | Potency, µM (series often up to 57.3 µM), for the others: top-dose activity, negative = inhibition, actives largely listed as inhibitors;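 also: plate controls were vehicle for no effect and no enzyme for full effect; nearly all actives have a fitted effect of over 30% in size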
Target sequence (P46063 whole entry, looked up): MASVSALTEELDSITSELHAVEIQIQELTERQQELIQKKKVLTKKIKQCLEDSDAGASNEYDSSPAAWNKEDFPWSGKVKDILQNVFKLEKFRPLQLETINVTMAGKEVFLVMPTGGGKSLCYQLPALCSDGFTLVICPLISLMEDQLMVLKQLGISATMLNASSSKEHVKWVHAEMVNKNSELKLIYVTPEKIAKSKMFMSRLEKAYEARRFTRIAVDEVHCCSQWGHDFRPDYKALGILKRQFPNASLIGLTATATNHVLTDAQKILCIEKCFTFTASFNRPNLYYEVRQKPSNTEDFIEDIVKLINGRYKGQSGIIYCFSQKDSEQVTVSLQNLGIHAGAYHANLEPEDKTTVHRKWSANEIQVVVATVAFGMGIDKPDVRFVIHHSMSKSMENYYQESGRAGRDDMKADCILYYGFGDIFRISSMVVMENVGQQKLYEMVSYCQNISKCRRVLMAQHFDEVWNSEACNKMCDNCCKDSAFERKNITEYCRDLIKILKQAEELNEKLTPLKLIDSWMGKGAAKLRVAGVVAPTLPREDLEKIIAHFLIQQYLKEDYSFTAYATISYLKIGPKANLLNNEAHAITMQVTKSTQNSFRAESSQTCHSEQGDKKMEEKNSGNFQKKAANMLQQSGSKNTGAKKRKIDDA
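50 nM RECQ1T1 preincubated 15 min with compound in Tris pH 8.0 buffer with MgCl2, DTT, Tween-20 and 2.5 ug/ml poly(dI-dC); started with 200 nM TAMRA/BHQ-2 forked duplex and 2 mM ATP. Unwinding read as fluorescence (525/598 nm), two reads 2 h apart.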
APE1 inh-1: blocks human APE1 abasic DNA cleavage; 350,000 compounds, 0.35% hits; P27695; AID 2517; Potency, µM (highest dose often 65.8 µM), inactives show at the highest dose activity change, negative = inhibition, actives largely listed as inhibitors; recombinant APE1, TAMRA/BHQ-2 abasic DNA cleavage fluorescence;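 also: plate controls were vehicle for no effect and reference inhibitor for full effect; nearly all actives have a fitted effect of over 55% in size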
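Enzyme (0.75 nM final) and test compound are incubated 15 min at room temperature before adding 50 nM quenched THF abasic-site duplex. Cleavage dequenches TAMRA, followed at 525/598 nm over three reads one minute apart.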
KDM4E inh: blocks human JMJD2E demethylase activity; B2RXH2; JMJD2E catalytic domain, FDH-coupled NADH fluorescence (FDH is formaldehyde dehydrogenase); Potency, µM (doses to about 57.1 µM), inactives show top-dose activity change, negative = inhibition, most hits filed as inhibitors; 230,000 compounds, 1.6% hits; AID 2147; active = well fitted inhibition curve with a large enough effect, not every such curve was filed as active; inconclusive = small, poorly fitted or top-dose-only effect, or another doubt; inactive = no such curve, though single readings can be large or run the other way;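 also: 0% = wells with enzyme and -100% = buffer wells without enzyme; nearly all actives have a fitted effect of over 50% in size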
BLM inh: Bloom syndrome helicase (human) inhibition; recombinant BLM DNA unwinding, fluorescence dequenching; AID 2528; Potency, µM (highest dose often 56.1 µM), inactives show at the top dose activity change, negative = inhibition, hits mostly inhibitors; P54132; 350,000 compounds, 0.2% hits;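 also: plate controls were vehicle for no effect and no enzyme for full effect; nearly all actives have a fitted effect of over 35% in size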
DNA dye displace: counter-screen for APE1 inhibitors: DNA dye displacement | shares compounds with APE1 inh-1 | DNA fluorescent dye displacement counterscreen, fluorescence | Potency, µM (top dose mostly 28.5 µM), inactives show at the highest dose activity change, negative = inhibition, hits mostly inhibitors | 480 compounds, 7% hits;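 also: loss of thiazole orange fluorescence as the dye is displaced from duplex DNA; 0% = ThO with dsDNA and no compound and -100% = ThO without dsDNA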
EndoIV counter: Endo IV (E. coli) inhibition counter-screen. Potency, µM (top dose mostly 27.1 µM), inactives show at the top dose activity change, negative = inhibition, hits mostly inhibitors. E. coli Endo IV, fluorogenic AP-site DNA cleavage. 560 compounds, 4% hits. shares compounds with APE1 inh-1;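 also: plate controls were uninhibited enzyme wells for no effect and no enzyme buffer wells for full effect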
APE1 inh-2: APE1 (human) endonuclease inhibition, confirmation; shares compounds with APE1 inh-1; purified APE1, fluorogenic abasic-site DNA cleavage; 750 compounds, 44% hits; AID 2572; Potency, µM (top dose mostly 57.1 µM), without a hit: top-dose activity change, negative = inhibition, actives largely listed as inhibitors; also: nearly all actives have a fitted effect of over 30% in size
APE1 FP inh: compounds that displace a DNA probe from human APE1 | 480 compounds, 7% hits | Potency, µM (doses to about 28.5 µM), without a hit: top-dose activity, negative = inhibition, actives largely listed as inhibitors | AID 2573 | APE1 binding to TAMRA-labelled double-stranded DNA, fluorescence polarization displacement | shares compounds with APE1 inh-1
Numbers without * were called inactive; i = inactive; ? = inconclusive; / = no result shown; ! = repeats disagree; [ ] = remark or other dose. This is one part of a sample in which hits are shown more often than they occur. Unless noted, calls follow the shape of the dose curve; as a rule, active = well fitted curve in the direction sought with a large enough effect; inconclusive = small, poorly fitted or top-dose-only effect, or another doubt; inactive = no such curve, though single readings can be large; an effect the other way counts as inactive or inconclusive. Unless noted, % is scaled to controls: 0 for no effect and ±100 for the full control effect; potency is read from the fitted curve at half-maximal effect.

SMILES | TDP1 inh | L3MBTL1 inh | RECQ1 inh | APE1 inh-1 | KDM4E inh | BLM inh | APE1 inh-2 | others
Clc1ccccc1-c1nc(NCc2cccs2)c2ccccc2n1 | / | / | -26% | 7.9µM* | / | -25% | 16µM* | DNA dye displace=?;EndoIV counter=-87%[57.1 µM];APE1 FP inh=38%[57.1 µM]
COc1cccc(/C=N/NC(=O)c2cc3c(OC)cccc3[nH]2)c1OC | 2% | -4% | -12% | -7% | ? | -10% | /
Cc1ccc(NC(=O)CN2C(=O)S/C(=C\c3ccc(-c4cccc(C(=O)O)c4C)o3)C2=O)cc1 | / | / | ? | ? | ? | 1% | 40µM*
Cn1c(SCc2ccc(F)cc2)nc2ccc(C(=O)NCc3cccc(Cl)c3)cc21 | -3% | / | / | / | / | -7% | /
CCOc1cc(/C=C2\C(=O)N(c3ccc(C(N)=O)cc3)N=C2C)ccc1OC(=O)c1cccs1 | 4% | -17% | -1% | 28µM* | ? | -17% | -7%[24.4 µM] | DNA dye displace=?;EndoIV counter=-10%;APE1 FP inh=-6%
COC(=O)c1ccc(=O)c2nc3/c(=C/O)c(O)cc(=O)c3[nH]c12 | ? | / | ? | ? | 8.9µM* | 18µM* | ? | DNA dye displace=?;EndoIV counter=?;APE1 FP inh=-28%
Cc1ccc(C(=O)NCCOc2cccc(C)c2)cc1 | 3% | 15% | i | 1% | 3% | -3% | /
O=C1CCc2cc([S+](=O)([O-])Nc3ccc(N[S+](=O)([O-])c4ccc5c(c4)CCC(=O)N5)cc3)ccc2N1 | 0% | / | / | / | / | / | /
COCCNC(=O)CCCn1c(SCC(=O)Nc2ccc(F)cc2)nc2c(sc3ccccc32)c1=O | -1% | / | / | / | / | -5% | /
Oc1ccc(Nc2nc(-c3ccc4ccccc4c3)cs2)cc1 | 12% | / | -5% | -1% | ? | 1% | /
CCOc1cc(/C=N/Nc2cc(C)nc(-n3nc(C)cc3C)n2)ccc1O | 79µM* | ? | -1% | 3% | ? | -5% | -22%
COc1ccc(-c2nn(CC(=O)NCc3ccccc3)c3c2cnc2ccc(F)cc23)cc1 | 5% | / | / | / | / | -13% | /
CCCCC(CC)CNC(=O)CCCCCn1c(=O)[nH]c2ccsc2c1=O (stereo not given) | -3% | / | / | / | / | 1% | /
O=S(=O)(O)c1ccc2c(c1)-c1nc-2nc2[nH]c(nc3nc(nc4[nH]c(n1)c1ccc(S(=O)(=O)O)cc41)-c1ccc(S(=O)(=O)O)cc1-3)c1ccc(S(=O)(=O)O)cc21 | 0.1µM* | / | 0.56µM* | 0.32µM* | / | 1.6µM* | 0.05µM* | DNA dye displace=0.56µM*;EndoIV counter=-93%[57.1 µM];APE1 FP inh=0.14µM*
Cc1ccc(C(=O)O)cc1-c1ccc(/C=C2\SC(=O)N(CC(=O)Nc3ccccc3)C2=O)o1 | 40µM* | ? | -17% | ? | ? | -6% | 40µM*
Cc1cccc(C(=O)N2CCc3cc(CNC(=O)c4cc5ccccc5[nH]4)ccc32)c1 | 5% | / | / | / | / | -9% | /
CC1=NN(c2ccccc2)C(=O)/C1=C/C=C/C=C/N(C)C | 6% | / | ? | -6% | ? | -14% | /
N#Cc1nc(Nc2ccccc2)nc(NC2CCCCC2)n1 | 7% | / | -9% | 35µM* | / | -15% | -2% | DNA dye displace=-6%[57.1 µM];EndoIV counter=17%[57.1 µM];APE1 FP inh=?
COc1ccc(CN2C=C3C(=O)C(C)(OC(=O)CCc4ccccc4)C(=O)C=C3C=C2c2ccc(C#N)cc2)cc1 (stereo not given) | 10%[12.3 µM] | / | -6% | -3%[12.4 µM] | ? | -4%[12.4 µM] | /
COCCNC(=S)N/N=C/c1ccccc1C(=O)O | 2% | / | -4% | 19% | 1% | 1% | /
Cc1cc(C(=O)N/N=C/c2ccc(O)c(O)c2O)c(C)n1-c1ccccc1 | 0% | ? | -1% | 4.5µM* | 2% | -7% | ? | DNA dye displace=-10%;EndoIV counter=30%;APE1 FP inh=-87%
COc1ccc(NC(=O)c2cc3c(-c4ccc(OC)c(OC)c4)nn(C)c3s2)cc1OC | 8% | / | 18% | ? | ? | ? | 13µM* | DNA dye displace=9%;EndoIV counter=11µM*;APE1 FP inh=-4%
Cc1ccc(CSc2nnc(SCC(=O)N/N=C/c3c[nH]c4ccccc34)s2)cc1 | 6.3µM* | / | ? | 9% | -10% | -14% | -24%
O=c1c(O)cccc2cc(O)c(O)c(O)c12 | / | 0.56µM* | 2.5µM* | 0.71µM* | 4µM* | 13µM* | 0.45µM* | EndoIV counter=-2%[57.1 µM]
OC[C@@H]1[C@@H](c2ccc(Cl)cc2)C(c2ccccc2)=NN1c1ccccc1 | ? | 81% | -20%[81.1 µM] | -9% | / | -14%[75.6 µM] | /
SMILES | TDP1 inh | L3MBTL1 inh | RECQ1 inh | APE1 inh-1 | KDM4E inh | BLM inh | APE1 inh-2 | others
Cc1cc(NC(=O)C(C)(C)Oc2ccc(Cl)cc2)cc(-c2nc3ncccc3o2)c1O | 3% | / | / | / | / | 0% | /
O=c1c(O)c(-c2ccccc2O)oc2cc(O)cc(O)c12 | 5% | / | -4% | -5% | / | -3% | /
CCn1cc(C(=O)O)c(=O)c2cc(F)c(N3CCN(S(=O)(=O)c4ccc(NC(=O)OC)cc4)CC3)cc21 | ? | -27% | 3% | 3% | ? | -4% | -28%
COCC(=O)Nc1c(I)c(C(=O)NC[C@@H](O)CO)c(I)c(C(=O)N(C)C[C@@H](O)CO)c1I | 6%[21 µM] | / | -1%[25.9 µM] | / | -3%[25.5 µM] | 1%[21.4 µM] | /
CC(=O)c1ccccn1 | 12% | 8% | -15% | 17% | / | / | /
Cc1ccsc1CNc1ncnc2ccc(-c3ccc4c(c3)OCO4)cc12 | 3% | / | / | / | / | / | /
CCCCOP(=O)(c1ccc(N(C)C)cc1)C(O)c1ccc(N(C)C)cc1 (stereo not given) | / | / | / | 51% | / | -3% | /
COc1ccc(C2=Nn3c(nnc3-c3cc(OC)ccc3OC)SC2)c(OC)c1 | 6% | / | -3% | -1% | / | 1% | /
CN(CC(=O)NC(=O)NCc1ccco1)Cc1nc2ccccc2c(=O)[nH]1 | 50µM* | ? | -30% | 20µM* | -2% | ? | ? | DNA dye displace=?;EndoIV counter=9%;APE1 FP inh=?
CNC1C(OC2C(O[C@@H]3C(O)C(O)[C@@H](N=C(N)N)C(O)C3N=C(N)N)OC(C)[C@@]2(O)CO)OC(CO)C(O)C1O (stereo not given in full) | 7% | / | i | / | -5% | 0% | /
COc1cc([N+](=O)[O-])cc(/C=N/NC(=O)CC#N)c1O | -8% | / | ? | ? | ? | -15% | ? | DNA dye displace=-7%;EndoIV counter=1%;APE1 FP inh=?
Cc1c(P(=S)(c2ccccc2)c2ccccc2)c2ccccc2n1CCc1ccccc1 | 0% | / | / | / | / | / | /
